# Screens (PubChem)
# The list is not random: actives were taken first. Their share in the collection is about 19%.
# DT40 TDP1 CPT – DT40-hTDP1 cell growth loss with CPT; chicken DT40 Tdp1-/-;hTDP1 cells + 20 nM CPT, ATP luminescence, 48 h; Potency, µM (doses to about 46.2 µM), without a hit: at the highest dose activity change, negative = growth inhibition, actives largely listed as inhibitors; actives 12% (n = 420,000); also: potency is read from the fitted curve at half-maximal effect; nearly all actives have a fitted effect of over 55% in size
#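 Chicken DT40 Tdp1-/- cells stably complemented with human TDP1 were seeded at 400 cells/well in medium containing 20 nM camptothecin, exposed to pin-transferred compounds, and grown at 37 °C for at least 48 hr. Viability was read as ATP luminescence.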
# HT1080NT lethal – kills 2HG-producing HT-1080-NT fibrosarcoma cells. actives 1.6% (n = 360,000). Potency, µM (top dose mostly 46.1 µM), inactives show at the highest dose activity, negative = less viability, usual class: cytotoxic. HT-1080-NT fibrosarcoma viability, CellTiter-Glo ATP luminescence, 48 h;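 also: NT is the 2HG producing partner of a matched IDH1 knockdown line; potency is read from the fitted curve at half-maximal effect; 0% = DMSO-treated cells and -100% = media-only wells without cells; nearly all actives have a fitted effect of over 55% in size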
#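 Viability of the 2HG-overproducing fibrosarcoma line after 48 hours of compound exposure at 37 degrees C was determined by luminescence with CellTiter-Glo, and concentration-effect curves were then fitted and categorized.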
# IL-1B inflam inh – inhibitors of inflammasome signaling (IL-1 beta secretion). THP-1 LPS/ATP IL-1B secretion, AlphaLISA, 16 h; active compounds read low. activity change, % at 57.5 µM. actives 4.7% (n = 360,000); in the data active = activity change below about -50%; inconclusive = mostly about -30% to -49%
#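 THP-1 cells pretreated 1 hr with compounds (up to 57.5 uM final), then stimulated with LPS (250 ng/mL final) plus ATP (1.25 mM final); secreted IL-1B measured by AlphaLISA after 16 hr, decreased signal indicating inhibition.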
# DT40 TDP1 no CPT – qHTS for Inhibitors of human tyrosyl-DNA phosphodiesterase 1 (TDP1): qHTS in cells in absence of CPT; DT40 Tdp1-/- hTDP1 cells, no CPT, ATP luminescence, 48 h; actives 15% (n = 420,000); Potency, µM (doses to about 46.2 µM), for the others: at the highest dose activity change, negative = growth inhibition, most hits filed as inhibitors; also: potency is read from the fitted curve at half-maximal effect; nearly all actives have a fitted effect of over 55% in size
#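 Compound effects on proliferation are scored in DT40 Tdp1-/-;hTDP1 cells in the absence of CPT. ATP levels (CellTiter-Glo luminescence) are recorded after a ≥48 hr, 37 °C incubation.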
# uPA surface inh – cell surface uPA generation inhibition; AID 540303; Potency, µM (titrated, usually from 38.3 µM), without a hit: top-dose activity change, negative = inhibition, most hits filed as inhibitors; cell surface uPA generation assay, qHTS; actives 0.31% (n = 330,000); active = well fitted inhibition curve with a large enough effect; inconclusive = small, poorly fitted or top-dose-only effect; inactive = no such curve, though single readings can be large or run the other way; tested in mouse RAW 264.7 cells; also: potency is read from the fitted curve at half-maximal effect; nearly all actives have a fitted effect of over 55% in size
# HT1080 IDH1KD tx – HT-1080 IDH1 knockdown cell toxicity (counter line); HT-1080 IDH1 knockdown viability, ATP luminescence, 48 h; Potency, µM (series often up to 46.1 µM), without a hit: top-dose activity, negative = toxicity, usual class: cytotoxic; actives 2% (n = 360,000); AID 686971;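 also: potency is read from the fitted curve at half-maximal effect; 0% = DMSO wells and -100% = cell-free medium wells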
#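 Knockdown cells (IDH1KD HT-1080) received compounds 2 h after plating at 750 cells/well and were kept 48 h at 37 °C in 5% FBS RPMI. A CellTiter-Glo luminescence read gave % activity for curve fitting.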
# * hit, by the source's call; i = inactive; ? = inconclusive; . = not tested or not shown; [ ] = another dose, or the depositor's remark. Unless noted, calls follow the shape of the dose curve; as a rule, active = well fitted curve in the direction sought with a large enough effect; inconclusive = small, poorly fitted or top-dose-only effect, or another doubt; inactive = no such curve, though single readings can be large; an effect the other way counts as inactive or inconclusive. Unless noted, % is scaled to controls: 0 for no effect and ±100 for the full control effect.
SMILES,DT40 TDP1 CPT,HT1080NT lethal,IL-1B inflam inh,DT40 TDP1 no CPT,uPA surface inh,HT1080 IDH1KD tx
Cc1ccc(C(=O)NC(C)c2ccc(C)c(C)c2)s1 (stereo not drawn),?,-1.8%,-5.4,?,7.7%,0.4%
C=C(C)c1cccc(C(C)(C)NC(=O)N2CCN(CC)CC2)c1,-6.0%,12.2%,-6.2,-16.7%,4.8%,16.3%
CCCCCCCCCCCCCCCC[N+](C)(C)Cc1ccc(F)cc1,6.51µM*,2.8%,-73.9*,7.31µM*,-4.7%,-22.8%
COc1ccc(N2CCN(C(=O)c3ccc(OCc4c(C)noc4C)c(OC)c3)CC2)cc1,?,-1.5%,-1.1,-21.1%,-1.8%,1.0%[9.24 µM]
CCC(C)NC(=O)Nc1ccc(Br)cc1 (stereo not drawn),?,-1.6%,-2.7,?,-3.2%,3.3%
CCOC(=O)C(=NC(C)CC)NNc1cccc(C(F)(F)F)c1 (stereo not drawn),-8.1%,-7.6%,-5.8,?,5.6%,-7.0%
C/C=C1\COC(C(=O)NCCCN2CCCC2=O)(C(F)(F)F)C=C1C=C(C)C (stereo not drawn),20.6µM*,1.2%,-8.0,18.4µM*,-4.9%,9.3%
CC(=O)NC(CC(C)C)C(=O)NC(Cc1ccccc1)C(=O)CCl (stereo not drawn),2.31µM*,-14.1%,-98.1*,2.59µM*,-9.2%,?
COc1ccccc1-c1cnc(C(O)c2cccc(F)c2)[nH]1 (stereo not drawn),-20.1%,8.3%,31.5,-27.7%,.,7.5%
CC1(O)CC(c2ccc(Cl)cc2)=NN1C(=O)c1ccc(Cl)cc1 (stereo not drawn),10.3µM*,-8.9%,-8.9,16.4µM*,-17.6%,-8.2%
CCOC(=O)[C@]12CCCC=C1N(Cc1ccccc1)C(=O)[C@H](CC(=O)NCc1cccc3ccccc13)C2,18.4µM*,?,-21.8,-29.8%,.,?
O=C(CCCn1c(=O)[nH]c2ccccc2c1=O)Nc1ccc(F)cc1,-18.1%,12.5%,6.4,-10.1%,5.9%,12.7%
O=C(CNc1ccc2ccccc2c1)N/N=C/c1ccccn1,?,-25.4%,40.8,18.4µM*,0.2%,-27.7%
COc1ccc(Br)cc1CN1CCCC(C(=O)N2CCCCCC2)C1 (stereo not drawn),?,-24.0%,-56.5*,23.1µM*,-9.4%,-24.4%
COc1ccc(CN2CCN(Cc3cc(=O)oc4cc(C)ccc34)CC2)c(OC)c1OC,25.9µM*,-23.8%,-1.3,16.4µM*,-2.3%,?
Cc1ccc(C(C[N+](=O)[O-])c2c(C)[nH]n(-c3ccccc3)c2=O)cc1 (stereo not drawn),4.61µM*,-4.7%,11.7,5.8µM*,-13.5%,-1.1%
CCOc1ccc(-c2nc(C#N)c(NCc3ccco3)o2)cc1,20.6µM*,-3.7%,?,?,1.0%,21.0%
COc1cc(/C=C2\SC(=Nc3ccccc3)N(CCc3c[nH]c4ccccc34)C2=O)ccc1OC(C)C(=O)O (stereo not drawn),?,-18.1%,?,?,2.7%,-29.6%
CC1=C(C(=O)N(C(C)C)C(C)C)CC(CC(=O)NCCN2CCOCC2)C(=O)N1CCCN1CCCC1=O (stereo not drawn),12.1%,16.5%,-19.3,5.7%,.,11.8%
Cc1noc(C)c1S(=O)(=O)N(C)C[C@H]1Oc2c(cccc2N(C)C)C(=O)N([C@H](C)CO)C[C@@H]1C,-18.3%,17.2%,8.7,?,0.8%,2.0%
CCC(C)NC(=O)c1cc2c(=O)[nH]c3ccc(C)cc3c2s1 (stereo not drawn),?,9.2%,-52.5*,?,-1.0%,10.8%
O=C(NCc1cc(Cl)cc(Cl)c1)c1ccc2sc([C@H]3C[C@H](O)[C@@H](CO)O3)nc2c1,20.6µM*,-24.5%,31.0,?,.,-0.6%
Cc1ccc(-c2nc(NCCCO)c3ccccc3n2)cc1,?,?,?,?,-6.0%,?
COc1cccc(-c2cc3nc(-c4ccccc4)cc(N4CCCC(O)C4)n3n2)c1 (stereo not drawn),?,?,?,?,-64.0%,?
C[C@H](NC(=O)c1nc[nH]c1C(=O)N[C@@H](C)c1ccccc1)C(=O)OC(C)(C)C,?,8.0%,-0.1,2.5%,12.4%,3.4%
SMILES,DT40 TDP1 CPT,HT1080NT lethal,IL-1B inflam inh,DT40 TDP1 no CPT,uPA surface inh,HT1080 IDH1KD tx
CCOc1cc2[nH]c(=S)n(CCC(=O)NC3CCCCC3)c(=O)c2cc1OCC,?,-1.3%,-11.6,-8.4%,.,-5.0%
Cc1onc(-c2ccccc2)c1C(=O)Nc1cccc(S(=O)(=O)NC2=NCCC2)c1,?,-3.5%[9.24 µM],-13.1,20.7%,-27.1%,1.5%
O=C(COC(=O)CCC1CCCC1)Nc1ccc(F)cc1Cl,-10.4%,2.2%,-16.8,5.4%,14.5%,0.8%
CCCCCCN1CCN(C2CN(Cc3ccc(C)cc3)S(=O)(=O)C2)CC1 (stereo not drawn),23.1µM*,-18.1%,-12.1,?,.,-28.1%
CCCc1[nH]n(-c2nc3ccccc3s2)c(=O)c1C=NCC(C)C,?,-14.5%,-58.0*,23.1µM*,-0.3%,-10.5%
O=C(C1CCN(Cc2cc(Cl)ccc2O)CC1)N1CCN(Cc2ccccc2)CC1,?,-11.6%,-6.4,20.6µM*,-5.6%,-23.2%
S=C(NCCc1ccncc1)Nc1ccccc1,-25.3%,2.1%,-6.4,-27.4%,-4.2%,21.4%
O=C(O)c1ccc(/C=N/NC(=O)c2cc(-c3cccs3)nc3ccccc23)cc1,?,-2.2%,18.0,11.6µM*,-2.8%,-4.0%
COC(=O)c1cc(=O)n(-c2ccc(C(F)(F)F)cc2)[nH]1,-2.2%,-18.9%,8.2,-11.6%,-3.1%,-12.0%
CC(C)[C@H](NS(=O)(=O)c1ccc(Cl)cc1)C(=O)OCC(=O)c1c(N)n(C)c(=O)n(C)c1=O,?,0.4%,15.2,20.6µM*,16.4%,-0.9%
C[C@@H]1CN([C@@H](C)CO)C(=O)CCCn2nncc2CO[C@@H]1CN(C)C(=O)Nc1cccc(C(F)(F)F)c1,-4.8%,13.5%,13.3,-28.9%,.,15.2%
Cc1cc(NC(=O)CCN2C(=O)C3C4C=CC(C4)C3C2=O)ccc1Br (stereo not drawn),4.1%,-28.9%,-15.6,-10.0%,3.0%,-14.8%
CC(C)(C)c1ccc(C(=O)Nc2ccc(C(=O)N3CCOCC3)cc2)cc1,23.1µM*,-4.1%,-85.3*,20.6µM*,-12.4%,-7.5%
CCCCN(C)CC(O)Cn1cc(/C=C/C(=O)c2ccc(C)cc2)c2ccccc21 (stereo not drawn),7.31µM*,?,?,9.2µM*,0.2%,?
CC1CCCC(NC(=O)COC(=O)[C@@H](NC(=O)c2ccc(F)cc2)C(C)C)C1C (stereo partly drawn),-13.1%,1.9%,12.2,?,-0.8%,13.6%
